Drawing on publication PMC7819943, “Rice protein-binding microarrays: a tool to detect cis-acting elements near promoter regions in rice”, this text covers binding signal for 54 sequences.

Over roughly 68,000 sequences, “fluorescence intensity (a.u.)” has its median near 9,100; the highest 2% begin near 16,000. This excerpt belongs to a sample that is enriched for the highest values.

Sequence of OsWRKY34 (Q0JBA9 entry or part of it): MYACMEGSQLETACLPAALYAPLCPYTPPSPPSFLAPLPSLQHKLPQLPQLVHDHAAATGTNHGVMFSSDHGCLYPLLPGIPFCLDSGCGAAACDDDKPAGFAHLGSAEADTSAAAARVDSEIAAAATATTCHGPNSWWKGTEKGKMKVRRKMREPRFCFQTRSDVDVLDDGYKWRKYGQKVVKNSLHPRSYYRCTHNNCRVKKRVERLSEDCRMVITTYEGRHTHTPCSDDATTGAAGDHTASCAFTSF

The test addresses OsWRKY34 (Oryza sativa, UniProt Q0JBA9 1-250). Kind of test: protein-binding microarray (RPBM); PBS, 2% BSA, 51.3 ng/ul salmon testes DNA, 50 uM zinc acetate, 200 nM TF, 25 C, 1 h; high values mean tight binding. Conditions: protein: recombinant; tags: N-terminal polyhistidine and DsRed monomer fusion (pET32a); label: CyDye5-dUTP incorporated in the synthesized complementary strand; 3' TTTTT single-stranded linker to array surface; dsDNA, one strand shown. The gist of the method:
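Using Ni–NTA, transcription factors fused N-terminally to polyhistidine and DsRed were purified after expression in E. coli BL21-CodonPlus. These were incubated at 200 nM with a blocked, double-stranded custom Agilent array for 1 h at 25 °C in a buffer containing 50 µM zinc acetate, and the array was washed. The binding signal is per-feature fluorescence intensity (arbitrary units) on an Axon 4000B scanner.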
Take “TTAGGTCGGGTTTTTCCCGTTTCTCGTTTCTATGGCGATGCGGAGTCACCTAGTGCAG”: the binding signal was 8750 fluorescence intensity (a.u.). Then “GGATCGCGTGGTTTGTGTCGTGTCTTTGCATACGGCGACACGGAGTCACCTAGTGCAG”, with 8300 fluorescence intensity (a.u.); and “CTTCAACTTTCTCGTTTTCCGTCAGCACGCTTTCCAAACTCGGAGTCACCTAGTGCAG”, with 9080 fluorescence intensity (a.u.); and “GGCGGCATCTCGCTCTACCGCGGGTGGGGCTTCGACTCCGCGGAGTCACCTAGTGCAG”, with 12100 fluorescence intensity (a.u.).

In the case of “AAAATGTTTGACACCGTTGACTTTTTAGCATATGTTTGACCGGAGTCACCTAGTGCAG”, the binding signal was 30800 fluorescence intensity (a.u.).

On to “TTCACAGTGTAGTTGTTTTATTTAGCCAGTATTTTTTTTTCGGAGTCACCTAGTGCAG”, for which the binding signal was 8820 fluorescence intensity (a.u.). Then “TGATTGCCTTCTCGATTTTGTTTGTCATTGCGTCTTTGCACGGAGTCACCTAGTGCAG”, with 8190 fluorescence intensity (a.u.); and “ACTTTATCTTTGCCGCCGGCCGCCACAACTGCTTCTACGGCGGAGTCACCTAGTGCAG”, with 9180 fluorescence intensity (a.u.).

For the sequence “GGGGTTAGTTGTCCGTTTTGCATAGTTGGGGATAAAAAATCGGAGTCACCTAGTGCAG”, the binding signal was 18500 fluorescence intensity (a.u.). The figure for “GTAGGCTTTTGTTTCGGGTGGGATAATATCTTGGGGAAAGCGGAGTCACCTAGTGCAG” is 20700 fluorescence intensity (a.u.); for “GTGGAATCGTTCGTTCTTGACTTCACCTACCAAGATTTGCCGGAGTCACCTAGTGCAG” it is 8640 fluorescence intensity (a.u.). Then “GGTGACGGCTGGTGTGGGTGTAGGGTGGCCGCGCGGTACGCGGAGTCACCTAGTGCAG”, with 9460 fluorescence intensity (a.u.); and “TGTACTGTAGGGGTGGGATTGTGATTGGAAAATGAATGAACGGAGTCACCTAGTGCAG”, with 18600 fluorescence intensity (a.u.). The figure for “CACCATTGACTTTTTAGCATATGTTTGACCGTTCGTCTTACGGAGTCACCTAGTGCAG” is 18200 fluorescence intensity (a.u.). Turning to “AGATATACCGTTGTTGCATTTCACCTTAAAATATTTCCAACGGAGTCACCTAGTGCAG”, the binding signal was 8550 fluorescence intensity (a.u.). Then “TTGGTAGAGTTGTCCGTTTGGATTTTGGCCTCCCTTTTTTCGGAGTCACCTAGTGCAG”, with 8380 fluorescence intensity (a.u.); and “CCGCCACATGCTGCTGCCGCCCCAGCCGTCGGCTGCTTCTCGGAGTCACCTAGTGCAG”, with 8560 fluorescence intensity (a.u.). Turning to “ATGTGATTAAATGGAGGGTTTTCGGGGAGGGTTTTCGGGGCGGAGTCACCTAGTGCAG”, the binding signal was 24100 fluorescence intensity (a.u.). Then “CTCCTCGGGCTAAAAGTGGTAATACGCGTTTCTCAAGCTTCGGAGTCACCTAGTGCAG”, with 9930 fluorescence intensity (a.u.). Then “CAGACACATACCTTTCATGCTTCAACTTTTGTATGTTTGTCGGAGTCACCTAGTGCAG”, with 8170 fluorescence intensity (a.u.); and “TATAGTAGTATGGGTGGAGATTTATATTTTTCTCTCGATTCGGAGTCACCTAGTGCAG”, with 8940 fluorescence intensity (a.u.). The figure for “CAGCGGAGAGCGGCGGCGGCGAGTAGGATGGGGTTTGATTCGGAGTCACCTAGTGCAG” is 8380 fluorescence intensity (a.u.); for “ACTACTCACTCTTCATTGCTTTTTTTTTTCTCTCTCTAGCCGGAGTCACCTAGTGCAG” it is 9600 fluorescence intensity (a.u.).

On to “GGAGGTGGAAAATCTTTGTTTTTTTCCTGGTTACGATCTCCGGAGTCACCTAGTGCAG”, for which the binding signal was 9150 fluorescence intensity (a.u.). Then “TTCTGTTTGGGTTTTGATTTGTTTCGGTTTGGCTGTTCTTCGGAGTCACCTAGTGCAG”, with 10600 fluorescence intensity (a.u.). Then “GAAATACTCCAATGGGTTAACTTAGGGTCGGGAAGGGGAGCGGAGTCACCTAGTGCAG”, with 10100 fluorescence intensity (a.u.); and “ATTTGACACCGTTAACCTTTTAGCACATGTTTGACCGTTCCGGAGTCACCTAGTGCAG”, with 11900 fluorescence intensity (a.u.). As to “GGCCTATATATAACCATTGCTGTTGCCCTAAGAATGAATGCGGAGTCACCTAGTGCAG”, the binding signal is 9380 fluorescence intensity (a.u.). The figure for “CGAGGGAGAGGGGAGAGGGGAGTGCGGCGGGTGAGGCGGGCGGAGTCACCTAGTGCAG” is 9650 fluorescence intensity (a.u.); for “GTCTCACTCTCCCAATCCGCCTCGGCCCGAGCGCGCGCGCCGGAGTCACCTAGTGCAG” it is 9530 fluorescence intensity (a.u.); for “TTTCAGGTTTTGCATTTCACACCTCTGTCGTCATACTTGACGGAGTCACCTAGTGCAG” it is 17800 fluorescence intensity (a.u.). Turning to “GCGATCTTCGCGGCTTCACCATCATACCTGCAACTGCAACCGGAGTCACCTAGTGCAG”, the binding signal was 8220 fluorescence intensity (a.u.).

“GGGTGGGCGTGATGGAGTTGGGTCGGCCGGGGTGTCCGGTCGGAGTCACCTAGTGCAG”: the binding signal is 14500 fluorescence intensity (a.u.). Then “GTGGGGCTCGGGTTCCGGCCGGTGTAGGGGAGGGGAGATGCGGAGTCACCTAGTGCAG”, with 15700 fluorescence intensity (a.u.); and “TTTTTGACTTTGACTTTTAATAGTAAAAAAATCAATTATGCGGAGTCACCTAGTGCAG”, with 9900 fluorescence intensity (a.u.); and “TGCTAAAAAGTCAACGGTGTCAAACATTTCGAAACGGAGGCGGAGTCACCTAGTGCAG”, with 10900 fluorescence intensity (a.u.). Then “GATATTTTGCTTGTATTGTTCGACCACTCGTCTTATTAAACGGAGTCACCTAGTGCAG”, with 8040 fluorescence intensity (a.u.); and “CACCCTCTCCCGTGTTCCACCCCGCCCGCGAATCATATCCCGGAGTCACCTAGTGCAG”, with 9340 fluorescence intensity (a.u.); and “GCTCGGGCATCCTTTTTAAGGGCTCGGGGCGGCGGAATCACGGAGTCACCTAGTGCAG”, with 8290 fluorescence intensity (a.u.). Regarding “GCCTCTGTTCTTCCACTCATTATTATCATTTGCAGCTCCGCGGAGTCACCTAGTGCAG”, the binding signal is 10400 fluorescence intensity (a.u.). Then “GCCATATTATTTTTCCTTTGTCCTAATTAATGTTAGAAATCGGAGTCACCTAGTGCAG”, with 9440 fluorescence intensity (a.u.); and “AACTCTTTCTGCCCACTTCCTCAACCCATGCTTATCTACCCGGAGTCACCTAGTGCAG”, with 8240 fluorescence intensity (a.u.).

Regarding “GGGTGGAGCTGAACTGATGGGCCGAACTATGTATGGTTGGCGGAGTCACCTAGTGCAG”, the binding signal is 9030 fluorescence intensity (a.u.). Then “AAAATCTCCTACTAGCTCACTTCACAATGGATCAAACAAACGGAGTCACCTAGTGCAG”, with 8230 fluorescence intensity (a.u.); and “TTTTCAACCTTATATTGTCATTGTCCGTCAACTTGGCTTGCGGAGTCACCTAGTGCAG”, with 8970 fluorescence intensity (a.u.). For “TGGGGTTCTTGTTTTTCTTTTCCGGGATCTTTGGGTGATGCGGAGTCACCTAGTGCAG”, the binding signal was 15900 fluorescence intensity (a.u.). Then “CTGGATTGATTGGGAGTGTTGGGTTTCGGGCTAGATCTGGCGGAGTCACCTAGTGCAG”, with 9850 fluorescence intensity (a.u.); and “GGTTAGGGTTTGGGGTGGGGAGGGGTGGATGCGCGTGGGCCGGAGTCACCTAGTGCAG”, with 21600 fluorescence intensity (a.u.); and “TGGCCGGAGCTAGGGTGGGTGGGTGGTTGGCCGCACCACCCGGAGTCACCTAGTGCAG”, with 8250 fluorescence intensity (a.u.). Then “CCCATCGCATCTTTCCCACTCGCCCCACGCCCGCACGTCTCGGAGTCACCTAGTGCAG”, with 18800 fluorescence intensity (a.u.). Then “CGTCTCCGCCGCTGCTTGAATCTGCCGCCACCATCACCGCCGGAGTCACCTAGTGCAG”, with 8910 fluorescence intensity (a.u.).

As to “CTTGTGGATTTCGTTCGAGTTCTTGTGGTTTTGGATCGGGCGGAGTCACCTAGTGCAG”, the binding signal is 9590 fluorescence intensity (a.u.). The figure for “GCTAGTTGTAATATACACATAATTGTTGCTTCATTTCAACCGGAGTCACCTAGTGCAG” is 9790 fluorescence intensity (a.u.); for “TCTGAGTGGTTCTCTGGGCGTTGTTGGTGCGTTCTTGATCCGGAGTCACCTAGTGCAG” it is 8900 fluorescence intensity (a.u.).
